Assay results: PubChem BioAssay AID1159580 (chemical genetic matrix, 2015)
Screen size: about 5,500 compounds; about 2,000 (36%) were called active. About 18% were inconclusive and are not listed. No stated cut-off is given here; in the data, active means normalized growth mostly below about 0.91 (no sharp cut-off); inconclusive means no clear call, values can overlap the other calls; inactive means mostly above about 0.92. The list shows a part of the results. *1 amine or outer side, *2 acyl side, *3 side chain or, on linkers, in order; H or OH if unused. Where a SMILES comes first, the peptide text is derived from it. Bridges are numbered along the chain shown (N, C = ends). [ ]: non-standard residue; d: D form. The star is where a group is joined. ξ: configuration not given here. ΔAla(E,3-NHCONH2) = NC(=O)N/C=C(/N)C(=O)O; X2 = NC1=NCCC(C(N[*:1])C(=O)[*:2])N1; ξβ3hOrn = NCCCC(N)CC(=O)*; Dap = NC[CH](N)C(=O)O

Assay: chemical genetic growth profiling, strain panel (AID 1159580);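 further: tested at 20 µM; growth read once vehicle control cultures reached saturation at 30 °C; 1 = growth at the plate median or of vehicle wells; lower values mean less growth of the strain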
Settings: growth OD

Measured: normalized growth

NCCCC(N)CC(=O)NCC1NC(=O)C(CO)NC(=O)C(N)CNC(=O)C(C2CCN=C(N)N2)NC(=O)/C(=C\NC(N)=O)NC1=O (stereo not drawn) (H-[Dap]S[Dap](ξβ3hOrn)[ΔAla(E,3-NHCONH2)][X2]; lactam 1-C; configuration not given here)
inactive: S. cerevisiae deletion strains, locus YJR066W, strain TOR1, active compounds read low 0.98 | S. cerevisiae deletion strains, locus YKL009W, strain mrt4, active compounds read low 1.03 | S. cerevisiae deletion strains, locus YKL068W, active compounds read low 1.01 | S. cerevisiae deletion strains, locus YKL085W, strain MDH1 (second series), active compounds read low 1 | S. cerevisiae deletion strains, locus YKL085W, strain MDH1, active compounds read low 1 | S. cerevisiae deletion strains, locus YKL160W, strain elf1, active compounds read low 1.02 | S. cerevisiae deletion strains, locus YKR001C, strain vps1, active compounds read low 1.01 | S. cerevisiae deletion strains, locus YKR026C, strain gcn3, active compounds read low 1.01 | S. cerevisiae deletion strains, locus YKR091W, strain srl3, active compounds read low 1 | S. cerevisiae deletion strains, locus YLL001W, strain dnm1, active compounds read low 1.04 | S. cerevisiae deletion strains, locus YLL026W, active compounds read low 1.04 | S. cerevisiae deletion strains, locus YLL041C, strain sdh2, active compounds read low 1.02 | S. cerevisiae deletion strains, locus YLR027C, strain aat2, active compounds read low 1.05 | S. cerevisiae deletion strains, locus YLR039C, strain RIC1, active compounds read low 1.01 | S. cerevisiae deletion strains, locus YLR058C, strain SHM2, active compounds read low 1.01 | S. cerevisiae deletion strains, locus YLR102C, strain apc9, active compounds read low 1.02 | S. cerevisiae deletion strains, locus YLR113W, strain HOG1, active compounds read low 1.05 | S. cerevisiae deletion strains, locus YLR221C, strain rsa3, active compounds read low 0.993 | S. cerevisiae deletion strains, locus YLR258W, strain gsy2, active compounds read low 1 | S. cerevisiae deletion strains, locus YLR262C, strain YPT6 (second series), active compounds read low 1.03 | S. cerevisiae deletion strains, locus YLR262C, strain YPT6, active compounds read low 1.04 | S. cerevisiae deletion strains, locus YLR268W, strain sec22, active compounds read low 1.03 | S. cerevisiae deletion strains, locus YLR320W, strain mms22, active compounds read low 0.989 | S. cerevisiae deletion strains, locus YLR330W, strain CHS5, active compounds read low 1 | S. cerevisiae deletion strains, locus YLR342W, strain FKS1 (second series), active compounds read low 1.01 | S. cerevisiae deletion strains, locus YLR342W, strain FKS1, active compounds read low 1.03 | S. cerevisiae deletion strains, locus YLR357W, strain rsc2, active compounds read low 1 | S. cerevisiae deletion strains, locus YLR370C, strain arc18, active compounds read low 1.04 | S. cerevisiae deletion strains, locus YLR371W, strain rom2, active compounds read low 0.999 | S. cerevisiae deletion strains, locus YLR384C, strain iki3, active compounds read low 1.02 | S. cerevisiae deletion strains, locus YLR418C, strain cdc73, active compounds read low 0.995 | S. cerevisiae deletion strains, locus YML016C, strain PPZ1, active compounds read low 1 | S. cerevisiae deletion strains, locus YML032C, strain rad52, active compounds read low 1.02 | S. cerevisiae deletion strains, locus YML120C, strain ndi1, active compounds read low 1.05 | S. cerevisiae deletion strains, locus YML124C, strain tub3, active compounds read low 1.01 | S. cerevisiae deletion strains, locus YMR058W, strain fet3, active compounds read low 1.03 | S. cerevisiae deletion strains, locus YMR078C, strain ctf18, active compounds read low 1.03 | S. cerevisiae deletion strains, locus YMR125W, strain sto1, active compounds read low 0.993 | S. cerevisiae deletion strains, locus YMR129W, active compounds read low 1.02 | S. cerevisiae deletion strains, locus YMR205C, strain PFK2, active compounds read low 1.04 | S. cerevisiae deletion strains, locus YMR223W, strain ubp8, active compounds read low 1.03 | S. cerevisiae deletion strains, locus YMR231W, strain pep5, active compounds read low 1 | S. cerevisiae deletion strains, locus YMR263W, strain SAP30, active compounds read low 1 | S. cerevisiae deletion strains, locus YMR307W, strain GAS1, active compounds read low 1.06 | S. cerevisiae deletion strains, locus YNL067W, strain RPL9B, active compounds read low 1.01 | S. cerevisiae deletion strains, locus YNL071W, strain lat1, active compounds read low 0.994 | S. cerevisiae deletion strains, locus YNL183C, strain NPR1, active compounds read low 0.988 | S. cerevisiae deletion strains, locus YNL209W, strain ssb2, active compounds read low 0.998 | S. cerevisiae deletion strains, locus YNL233W, strain BNI4, active compounds read low 0.974 | S. cerevisiae deletion strains, locus YNL248C, strain rpa49, active compounds read low 0.98 | S. cerevisiae deletion strains, locus YNL250W, strain rad50, active compounds read low 1.02 | S. cerevisiae deletion strains, locus YNL271C, strain bni1, active compounds read low 1.03 | S. cerevisiae deletion strains, locus YNL298W, strain CLA4, active compounds read low 1.03 | S. cerevisiae deletion strains, locus YNL307C, strain MCK1, active compounds read low 1.03 | S. cerevisiae deletion strains, locus YNL322C, strain KRE1 (second series), active compounds read low 1.02 | S. cerevisiae deletion strains, locus YNL322C, strain KRE1, active compounds read low 1 | S. cerevisiae deletion strains, locus YNR049C, strain mso1, active compounds read low 1.01 | S. cerevisiae deletion strains, locus YNR052C, strain pop2, active compounds read low 1.01 | S. cerevisiae deletion strains, locus YOL012C, strain htz1 2.02 | S. cerevisiae deletion strains, locus YOL147C, strain pex11, active compounds read low 1.01 | S. cerevisiae deletion strains, locus YOR001W, strain rrp6, active compounds read low 1.03 | S. cerevisiae deletion strains, locus YOR061W, strain CKA2, active compounds read low 1.01 | S. cerevisiae deletion strains, locus YOR069W, strain VPS5, active compounds read low 1 | S. cerevisiae deletion strains, locus YOR070C, strain gyp1, active compounds read low 0.994 | S. cerevisiae deletion strains, locus YOR080W, strain dia2, active compounds read low 1.03 | S. cerevisiae deletion strains, locus YOR083W, strain WHI5, active compounds read low 1.02 | S. cerevisiae deletion strains, locus YOR106W, strain vam3, active compounds read low 1.04 | S. cerevisiae deletion strains, locus YOR136W, strain idh2, active compounds read low 1.01 | S. cerevisiae deletion strains, locus YOR144C, strain elg1, active compounds read low 1.02 | S. cerevisiae deletion strains, locus YOR184W, strain ser1, active compounds read low 1.02 | S. cerevisiae deletion strains, locus YOR231W, strain MKK1, active compounds read low 1.03 | S. cerevisiae deletion strains, locus YOR265W, strain rbl2, active compounds read low 1.02 | S. cerevisiae deletion strains, locus YOR270C, strain vph1, active compounds read low 1.09 | S. cerevisiae deletion strains, locus YOR290C, strain snf2, active compounds read low 0.981 | S. cerevisiae deletion strains, locus YOR316C, strain cot1, active compounds read low 1.05 | S. cerevisiae deletion strains, locus YPL051W, strain arl3, active compounds read low 1.01 | S. cerevisiae deletion strains, locus YPL055C, strain LGE1, active compounds read low 1.03 | S. cerevisiae deletion strains, locus YPL078C, strain atp4, active compounds read low 1.06 | S. cerevisiae deletion strains, locus YPL106C, strain sse1, active compounds read low 0.997 | S. cerevisiae deletion strains, locus YPL240C, strain hsp82, active compounds read low 1.01 | S. cerevisiae deletion strains, locus YPL256C, strain CLN2, active compounds read low 1.04 | S. cerevisiae deletion strains, locus YPR119W, strain clb2, active compounds read low 1 | S. cerevisiae deletion strains, locus YPR141C, strain kar3, active compounds read low 1.01 | S. cerevisiae deletion strains, locus YPR163C, strain tif3, active compounds read low 1.02 | S. cerevisiae deletion strains, locus YPR167C, strain met16, active compounds read low 1.01 | S. cerevisiae deletion strains, strain wtn01, active compounds read low 1.04 | S. cerevisiae strains, strain wild type, active compounds read low 1
